Measured values published in PubChem BioAssay (EPA / NIEHS).
“And” between values parts separate entries of the source, which are not always exact repeats. Equal entries are not always repeated. The source holds several records for some structures; these can differ, active in one and inactive in another. The source made the active and inactive calls. Rule for the calls: active = hit-call score of the fitted dose curve at least 0.9, where 1 is the maximum; inactive = score below 0.9.

assay: ATG_Oct_MLP_CIS: Attagene CIS-FACTORIAL HepG2 Assay for human Octamer-Binding Transcription Factor (Oct) (AID 2282993); conditions: HepG2 Attagene cis-factorial Oct reporter, mRNA; actives raise or lower the signal
Experimental: ATG_CIS is a cell-based, multiplexed-readout assay that uses HepG2, a human liver cell line, with measurements taken at 24 hours after chemical dosing in a 24-well plate.ATG_Oct_MLP_CIS is one of 52 assay component(s) measured or calculated from the ATG_CIS assay. It is designed to make measurements of mRNA induction, a form of inducible reporter, as detected with fluorescence intensity signals by Reverse transcription polymerase chain reaction (RT-PCR) and Capillary electrophoresis technology.Data from the assay component ATG_Oct_MLP_CIS was analyzed into 1 assay endpoint. This assay endpoint, ATG_Oct_MLP_CIS, was analyzed with bidirectional fitting relative to DMSO as the negative control and baseline of activity. Using a type of inducible reporter, measures of mRNA for gain or loss-of-signal activity can be used to understand the reporter gene at the transcription factor-level as they relate to the gene POU2F1. Furthermore, this assay endpoint can be referred to as a primary readout, because this assay has produced multiple assay endpoints where this one serves a reporter gene function. To generalize the intended target to other relatable targets, this assay endpoint is annotated to the dna binding intended target family, where the subfamily is POU domain protein.
Human liver HepG2 cells are transiently transfected with multiple reporter transcription units (MRTUs) in 6-well plates using FuGene 6 reagent (Roche; 3 ml FuGene/1 mg DNA). The MRTU constructs are regulated by a cis-regulating element (promoter). […] A major difference between the CIS and TRANS system is that in CIS activities of endogenous TFs are measured, whereas the TRANS assay evaluates changes in activities of exogenous, chimeric NR-Gal4 proteins. […] At the end of 24 hour incubation, total RNA was isolated using TriZol reagent (Invitrogen). The isolated RNA is then reverse-transcribed using oligo(dT) primer and Mo-MLV reverse transcriptase (Invitrogen) with DNAse I (Ambion) treatment for 30 min. The one-tenth of the produced cDNA was amplified by PCR using Taq DNA polymerase (Invitrogen) and two reporter sequence-specific primers. The PCR products were fluorescently labeled by primer extension with 6-arboxyfluorescein (6-FAM) 5'-labeled reporter sequence-specific primer (2 min at 95 C, 20 s at 68 C and 10 min at 72 C) and these products were digested with 5U of HpaI (New England Biolabs) for 2h at 37 C. The fragments were purified using Qiaquick PCR columns (Qiagen), analyzed on an ABI 3130xL genetic analyzer (Applied Biosystems) with peak positions identified by using a set of X-rhodamine (ROX)-labeled MapMarker1000 molecular weight standards (BioVentures). The raw capillary electrophoresis data was processed using Attagraph software (Attagene).

| SMILES | outcome | AC50 |
| --- | --- | --- |
| CC[C@H](NC(=O)c1cc(F)ccc1NS(=O)(=O)c1cccc2cccnc12)c1ccccc1 | inactive |  |
| O=c1ccc2ccccc2o1 | inactive |  |
| CCCCCCCCCC(=O)O | inactive |  |
| Cc1cn([C@H]2C[C@H](N=[N+]=[N-])[C@@H](CO)O2)c(=O)[nH]c1=O | inactive |  |
| Cc1cc2c(cc1C(F)(F)F)N(C(=O)Nc1ccc(Oc3cccnc3C)nc1)CC2 | inactive |  |
| O=C(OCCCCCCOC(=O)c1ccccc1)c1ccccc1 | inactive |  |
| Cc1c2ccccc2c(C)c2c1ccc1ccccc12 | inactive |  |
| O=C1CCC(C2CCCCC2)CC1 | inactive |  |
| COCC(C)OCC(C)OCC(C)O (stereo not given) | inactive |  |
| O=CCCCC=O | inactive |  |
| CN(C[C@@H](CC[N+]12CCC(C3CCCCC3)(CC1)CC2)c1ccc(Cl)c(Cl)c1)C(=O)c1cc(C(F)(F)F)cc(C(F)(F)F)c1 | inactive |  |
| CC(C)(C)c1cc(/C=C2\SC(N)=NC2=O)cc(C(C)(C)C)c1O |  | 16.2 µM (active) |
| CCOC(=O)O[C@H](C)OC(=O)c1ccc2c(c1)cc(C(=O)NC1CCN(C(C)C)CC1)n2Cc1cc(-c2ccc(Cl)s2)on1 | inactive |  |
| CC1(C)NC(=O)N(c2ccc([N+](=O)[O-])c(C(F)(F)F)c2)C1=O | inactive |  |
| C[C@]12CC[C@@H]3c4ccc(O)cc4CC[C@H]3[C@@H]1CC[C@H]2O | inactive | 27.2 µM (active) |
| O=C1O[C@H]([C@@H](O)CO)C(O)=C1O | inactive |  |
| CN(C)C(=O)C1(N2CCCCC2)CCN(CC[C@@]2(c3ccc(Cl)c(Cl)c3)CN(C(=O)c3ccccc3)CCO2)CC1 | inactive |  |
| CCO[Si](CCCNC(N)=O)(OCC)OCC | inactive |  |
| CN1C(=O)CC[C@H]1c1cccnc1 | inactive |  |

| SMILES | outcome | AC50 |
| --- | --- | --- |
| CCCCCCCCN(C)CCCCCCCC | inactive |  |
| CO[C@H]1/C=C/O[C@@]2(C)Oc3c(C)c(O)c4c(O)c(c(/C=N/N5CCN(C)CC5)c(O)c4c3C2=O)NC(=O)/C(C)=C\C=C\[C@H](C)[C@H](O)[C@@H](C)[C@@H](O)[C@@H](C)[C@H](OC(C)=O)[C@@H]1C | inactive |  |
| CN1C(=O)N(c2ccccc2Br)Cc2cnc(Nc3ccc4c(c3)OCC(CO)O4)nc21 (stereo not given) |  | 9.54 µM (active) |
| COc1ccc2cc(S(=O)(=O)N[C@H](CC(=O)N[C@H](Cc3ccc(CN4[C@H](C)CCC[C@@H]4C)cc3)C(=O)N(C)C(C)C)c3ccc4c(c3)OCO4)ccc2c1 |  | 11 µM (active) |
| CN(C)c1ccc(C(=C2C=CC(=[N+](C)C)C=C2)c2ccc(N(C)C)cc2)cc1 | inactive |  |
| c1ccc(C[n+]2cccc3ccccc32)cc1 | inactive |  |
| Cc1ccc2oc(CN(Cc3ccccc3)C(=O)Nc3c(F)cc(F)cc3F)c(-c3ccc(Cl)cc3)c2c1 | inactive |  |
| COc1cccc([C@H](O)C2CCN(CCc3ccc(F)cc3)CC2)c1OC |  | 157 µM (active) |
| CCCCCCCCCCCC[N+](C)(C)C | inactive | 20 µM (active) |
| c1ccc2n[nH]nc2c1 | inactive |  |
| O=C(O)c1ccccc1C(=O)OCc1ccccc1 | inactive |  |
| CCCOC(=O)c1cc(O)c(O)c(O)c1 | inactive |  |
| Cc1cc(F)ccc1-c1cc(N2CC[C@@H](O)[C@H]2CO)ncc1N(C)C(=O)C(C)(C)c1cc(C(F)(F)F)cc(C(F)(F)F)c1 | inactive |  |
| O=C(O)Cn1c(=O)n(Cc2ccc(Br)cc2F)c(=O)c2ccc(Cl)cc21 | inactive |  |
| CCCCOC(=O)c1ccc(O)cc1 | inactive | 116 µM (active) |
| CCCCCCCCOc1ccc(C(=O)c2ccccc2)c(O)c1 | inactive |  |
| CC(C)(c1cc(Br)c(O)c(Br)c1)c1cc(Br)c(O)c(Br)c1 |  | 47 µM (active) and 40.3 µM (active) |
| CC(C)(O)c1ccc(CNC(=O)c2cccnc2Oc2ccc3nonc3c2)cc1 | inactive |  |
